Several values for one entry are separate records, joined by “and”; a condition that tells them apart may be missing. Identical values can stand only once. Inconclusive results are not listed. Where a call stands in place of a potency, no number is given. Values without a mark were called inactive. Activity calls are given as the source filed them. Unless noted, calls come from the whole dose curve; as a rule, active = well fitted curve in the direction sought with a large enough effect; inconclusive = small, poorly fitted or top-dose-only effect, or another doubt; inactive = no such curve, though single readings can be large; an effect the other way counts as inactive or inconclusive.
Experiments:
[1] = qHTS for Inhibitors of Plasmodium falciparum (DD2) proliferation (AID 504314);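 for activity, negative = inhibition: parasite DNA measured by SYBR Green fluorescence after red cell lysis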
Outline: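 Erythrocytes infected with P. falciparum Dd2 (0.3% parasitemia, 2.5% hematocrit) exposed to compound 72 h at 37C, 5% CO2. Parasite DNA quantified by SYBR Green fluorescence after saponin/Triton lysis overnight; normalized to 0.29 uM artemisinin and DMSO.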

[2] = qHTS for Inhibitors of Plasmodium falciparum (GB4) proliferation (AID 504315); note: nearly all actives have a fitted effect of over 50% in size
Outline: (§1)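 Erythrocytes infected with P. falciparum line (0.3% parasitemia, 2.5% hematocrit final) incubated with compounds 72 h at 37 °C, 5% CO2; SYBR Green lysis buffer added, fluorescence read next day. Normalized to 0.29 uM artemisinin and DMSO.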

[3] = qHTS for Inhibitors of Plasmodium falciparum (7G8) proliferation (AID 504316); note: nearly all actives have a fitted effect of over 65% in size
Outline: as §1

[4] = qHTS for Inhibitors of Plasmodium falciparum (HB3) proliferation (AID 504318); note: nearly all actives have a fitted effect of over 60% in size
Outline: as §1

[5] = qHTS for Inhibitors of Plasmodium falciparum (CP250) proliferation (AID 504320)
Outline: as §1

[6] = molecular target: Atrial natriuretic peptide receptor 1 (Homo sapiens) (UniProt P16066); experiment: Natriuretic polypeptide receptor (hNpr1) antagonism - Pilot CMLD screen (AID 1347052; calls by dose curve;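 note: cGMP level read as GloSensor luciferase luminescence after agonist stimulation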)
Chain of Atrial natriuretic peptide receptor 1 (Homo sapiens) (P16066 whole entry, looked up): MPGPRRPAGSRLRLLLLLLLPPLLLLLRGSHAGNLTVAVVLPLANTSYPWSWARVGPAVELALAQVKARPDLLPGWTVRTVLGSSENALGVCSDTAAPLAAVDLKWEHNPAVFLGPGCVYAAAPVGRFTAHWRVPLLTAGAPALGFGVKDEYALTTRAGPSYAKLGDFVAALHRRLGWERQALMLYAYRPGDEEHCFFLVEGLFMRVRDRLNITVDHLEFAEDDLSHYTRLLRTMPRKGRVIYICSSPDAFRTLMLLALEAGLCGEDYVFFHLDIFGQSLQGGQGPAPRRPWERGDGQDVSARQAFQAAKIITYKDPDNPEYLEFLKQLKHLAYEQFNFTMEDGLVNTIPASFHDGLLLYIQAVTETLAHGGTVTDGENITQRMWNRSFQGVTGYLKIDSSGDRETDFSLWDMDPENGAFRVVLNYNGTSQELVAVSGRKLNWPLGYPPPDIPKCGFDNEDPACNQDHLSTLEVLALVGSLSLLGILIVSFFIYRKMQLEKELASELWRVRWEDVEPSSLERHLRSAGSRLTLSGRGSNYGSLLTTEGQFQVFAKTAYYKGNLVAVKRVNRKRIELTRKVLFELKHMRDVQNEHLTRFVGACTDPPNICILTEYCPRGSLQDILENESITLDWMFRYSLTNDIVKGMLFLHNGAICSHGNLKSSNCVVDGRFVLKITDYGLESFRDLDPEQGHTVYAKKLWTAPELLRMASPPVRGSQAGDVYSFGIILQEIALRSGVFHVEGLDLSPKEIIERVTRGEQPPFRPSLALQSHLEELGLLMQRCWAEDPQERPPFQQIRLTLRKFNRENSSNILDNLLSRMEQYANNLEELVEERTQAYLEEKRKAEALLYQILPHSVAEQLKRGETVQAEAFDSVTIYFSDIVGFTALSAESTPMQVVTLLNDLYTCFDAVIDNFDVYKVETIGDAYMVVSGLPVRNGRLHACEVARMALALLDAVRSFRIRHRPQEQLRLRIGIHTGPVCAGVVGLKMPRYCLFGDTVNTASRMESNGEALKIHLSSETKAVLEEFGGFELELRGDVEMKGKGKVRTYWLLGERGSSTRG
Potency is the fitted concentration of half-maximal effect.

| SMILES | Potency [1] | Potency [2] | Potency [3] | Potency [4] | Potency [5] | Potency [6] | activity, negative = inhibition [1] |
| --- | --- | --- | --- | --- | --- | --- | --- |
| COc1ccc(-c2nc(-c3ccccc3)oc2NC(C)c2ccccc2)cc1 (stereo not drawn) | inactive | inactive | inactive | inactive | inactive | inactive |  |
| COc1ccc([C@]23Cc4c(ccc5ccccc45)[C@H](O2)c2c(cc(-c4ccccc4)oc2=O)O3)cc1 | inactive | inactive | inactive | inactive | inactive | inactive |  |
| COC(=O)C1=C(C)N(CC#C[Si](C)(C)C)C(=O)N(C(C)=O)C1c1ccccc1 (stereo not drawn) | inactive | inactive | inactive | inactive | inactive | inactive |  |
| CCOC(=O)C1=CN(CCC=C(C)C)C(=O)N(C(C)=O)C1c1ccccc1 (stereo not drawn) | inactive | inactive | inactive | inactive | inactive | inactive |  |
| Cc1cc2c(c(=O)n1Cc1ccccc1)[C@H]1O[C@](CCCCN3C(=O)c4ccccc4C3=O)(Cc3c1ccc1ccccc31)O2 | 1.69 µM (active) | 1.51 µM (active) | 1.51 µM (active) | 1.51 µM (active) | 1.69 µM (active) | inactive |  |
| COC(=O)CC1=CO[C@@H](O)[C@@H]2C(CO)=CC[C@@H]12 | inactive | inactive | inactive | inactive | inactive | inactive |  |
| Cc1cc2c(nc1C)CCCN2CC(O)CN1CCCc2nc(-c3ccc(Br)cc3)ccc21 (stereo not drawn) | inactive | inactive | inactive | inactive | inactive | inactive |  |
| COC(=O)[C@@H]1CC[C@H](C)[C@@H](c2ccc(C)cc2)N1C(=O)c1ccc(C=NO[C@H](C)c2cn([C@@H]3COC[C@@H]3O)nn2)cc1 | inactive | inactive | inactive | inactive | inactive | inactive |  |
| COC(=O)N1C(c2ccccc2)=Cc2ccccc2C1C1(C(=O)OC)CCCC1=O (stereo not drawn) | inactive | inactive | inactive | inactive | inactive | inactive |  |
| COC(=O)CC=C[C@@H](C)[C@@H](C=NO[C@@H](C)c1cn([C@H](CO)Cc2ccccc2)nn1)NS(=O)(=O)c1ccc(C)cc1 | inactive | inactive | inactive | inactive | inactive | inactive |  |
| CC1(OC(=O)C2CCCC2)C(=O)C=C2C=C3CCCN3C=C2C1=O (stereo not drawn) |  | inactive | inactive | inactive | inactive | inactive | 0.418% [at 1.12 µM] |
| C#CCN1C(=O)CC[C@@]23C1=NC(C(=O)OC)=C(C(=O)OC)[C@@H]2N(Cc1ccccc1)c1ccccc13 | inactive | inactive | inactive | inactive | inactive | inactive |  |
| C=CCOC(=O)C1=C(C)N(CC)C(=O)NC1c1ccccc1 (stereo not drawn) | inactive | inactive | inactive | inactive | inactive | inactive |  |
| C=CC1=C2C=C(C3CC3)N(C3CCCC3)C=C2C(=O)C(C)(OC(=O)c2ccco2)C1=O (stereo not drawn) | inactive | inactive | inactive | inactive | inactive | inactive |  |
| C=CC[C@@H]1C=C[C@@H](Oc2ccc(OC)cc2)[C@H](COC(=O)c2ccc(Br)cc2)O1 | inactive | inactive | inactive | inactive | inactive | inactive |  |
| O=C(NN=C1C[C@@H](O)[C@H](O)[C@H]2[C@@H]3C(=O)N(c4cccc(Oc5ccccc5)c4)C(=O)[C@@H]3CC[C@H]12)OCc1ccccc1 | inactive | inactive | inactive | inactive | inactive | inactive |  |
| O=C1CCCC=C1C(CCc1ccccc1)OC(=O)c1ccc(Br)cc1 (stereo not drawn) | inactive | inactive | inactive | inactive | inactive | inactive |  |
| C=C(CCN1C=C(C(=O)OCC)C(c2ccccc2)NC1=O)c1ccccc1 (stereo not drawn) | inactive | inactive | inactive | inactive | inactive | inactive |  |
| CC[C@H](C)[C@@H](NC(=O)O[C@@H]1C(=O)c2ccc(OC)cc2O[C@H]1c1ccc2c(c1)OCO2)C(=O)OC | inactive | inactive | inactive | inactive | inactive | inactive |  |
| CCCCCCCc1cc2ccccc2c2c(C(C)=O)c(-c3ccccc3)c(C(=O)OC)n12 | inactive | inactive | inactive | inactive | inactive | inactive |  |
| CC(C)=CCCC(C)=CCON=C1C[C@@H](O)[C@@H](O)[C@@H]2[C@H]3C(=O)N(C[C@@H]4CCCO4)C(=O)[C@@H]3CC[C@H]12 | inactive | inactive | inactive | inactive | inactive | inactive |  |
| CCN1C(=O)[C@@H]2[C@H]3[C@H](O)[C@H](O)CC(=NO[C@H](C)CN4CCCc5nc(C)c(C)cc54)[C@@H]3CC[C@H]2C1=O | inactive | inactive | inactive | inactive | inactive | inactive |  |
| COC(=O)CCCC1=CC2=C(c3ccccc3)C(=O)C(C)(OC(=O)C3CCCC3)C(=O)C2=CN1CCN1CCOCC1 (stereo not drawn) | inactive | inactive | inactive | inactive | inactive | inactive |  |
| C[C@@H](ON=C1[C@H]2CCn3c(=O)n(-c4ccccc4)c(=O)n3[C@@H]2[C@H](O)[C@@H]2O[C@H]12)c1cn([C@H](CO)Cc2ccccc2)nn1 | inactive | inactive | inactive | inactive | inactive | inactive |  |

| SMILES | Potency [1] | Potency [2] | Potency [3] | Potency [4] | Potency [5] | Potency [6] | activity, negative = inhibition [1] |
| --- | --- | --- | --- | --- | --- | --- | --- |
| COc1cccc(O[C@H]2C=C[C@@H](c3ccccc3)O[C@H]2CO)c1 | inactive | inactive | inactive | inactive | inactive | inactive |  |
| CCC=CCCC(OC(=O)c1ccc(Br)cc1)C1=CCCCC1=O (stereo not drawn) | inactive | inactive | inactive | inactive | inactive | inactive |  |
| COC(=O)[C@H](COC(C)(C)C)NC(=O)O[C@@H]1C(=O)c2ccc(OC)cc2O[C@H]1c1ccc2c(c1)OCO2 | inactive | inactive | inactive | inactive | inactive | inactive |  |
| CC(C)CON=C1C[C@@H](O)[C@@H](O)[C@@H]2[C@H]3C(=O)N(Cc4ccc5c(c4)OCO5)C(=O)[C@@H]3CC[C@H]12 | inactive | inactive | inactive | inactive | inactive | inactive |  |
| COC(=O)N[C@@H](c1cccc(F)c1)[C@]1(C(=O)OC)CCCC1=O | inactive | inactive | inactive | inactive | inactive | inactive |  |
| COC(=O)C1=C(C(=O)OC)[C@@H]2N(C)c3ccccc3[C@@]23C[C@@H](C(=O)OC)N(C(=O)NCCBr)C3=N1 | inactive | inactive | inactive | inactive | inactive | inactive |  |
| COCCN1C(=O)N[C@@H](c2ccccc2)[C@H](C(C)=O)[C@H]1C | inactive | inactive | inactive | inactive | inactive | inactive |  |
| CCCCc1nc2c(c3c1C[C@H](C)OC3)CN(S(=O)(=O)CCCC)CC2 | inactive | inactive | inactive | inactive | inactive | inactive |  |
| COC(=O)C1=C(C(=O)OC)[C@@H]2N(Cc3ccccc3)c3ccccc3[C@@]23C[C@@H](C(=O)OC)N(C(=O)c2cccs2)C3=N1 |  | inactive | inactive | inactive | inactive | inactive | -0.326% [at 1.12 µM] |
| COCC=CC1=CC2=CC(=O)C(C)(OC(=O)c3cnc4ccccc4n3)C(=O)C2=CN1C1CC1 (stereo not drawn) | inactive | inactive | inactive | inactive | inactive | inactive |  |
| COC(=O)N1C(C)=Cc2ccccc2C1CC(C)=O (stereo not drawn) |  | inactive | inactive | inactive | inactive | inactive | -3.47% [at 1.12 µM] and -2.49% [at 1.12 µM] |
| Cc1cc(F)ccc1O[C@H]1C=C[C@@H](c2ccc3c(c2)OCO3)O[C@H]1CO | inactive | inactive | inactive | inactive | inactive | inactive |  |
| C=CCOC(=O)N[C@H](C(C(=O)OC)=C(C)NCc1ccccc1)c1ccc2c(c1)OCO2 | inactive | inactive | inactive | inactive | inactive | inactive |  |
| COC(=O)CCC(=O)OC1(C)C(=O)C=C2C=C3CCCN3C=C2C1=O (stereo not drawn) | inactive | inactive | inactive | inactive | inactive | inactive |  |
| CCN1C(=NCc2ccco2)N[C@@H](CCc2ccccc2)[C@H](C(=O)OC)[C@H]1C | inactive | inactive | inactive | inactive | inactive | inactive |  |
| C=CCOC(=O)C(C(=O)CC)[C@@H](NC(=O)OC)c1ccc(F)cc1 (stereo partly drawn) | inactive | inactive | inactive | inactive | inactive | inactive |  |
| CC(=O)OC[C@H]1O[C@H](c2cc(C)cc(C)c2)C=C[C@H]1OC(C)=O | inactive | inactive | inactive | inactive | inactive | inactive |  |
| C[C@H]1CC[C@H]2C(=O)O[C@H](CO)CN2[C@H]1c1ccc(Br)cc1 | inactive | inactive | inactive | inactive | inactive | inactive |  |
| COc1cccc([C@H]2Oc3ccc(OC)cc3C(=NOC[C@@H](C)[C@H](OCc3ccccc3)C(C)C)[C@H]2O)c1 | inactive | inactive | inactive | inactive | inactive | inactive |  |
| COC(=O)[C@H](COC(C)(C)C)NC(=O)O[C@@H]1C(=O)c2cc(Br)ccc2O[C@H]1c1ccc2c(c1)OCO2 | inactive | inactive | inactive | inactive | inactive | inactive |  |
| COC(=O)C1=C(C(=O)OC)[C@@H]2N(Cc3ccccc3)c3ccccc3[C@@]23C[C@@H](C(=O)OC)N(C(=O)Nc2ccccc2F)C3=N1 | inactive | inactive | inactive | inactive | inactive | 3.35 µM (active) |  |
| C=C=CCCN1C(=O)NC(c2ccccc2)C(C(=O)OC)=C1C (stereo not drawn) | inactive | inactive | inactive | inactive | inactive | inactive |  |
| COc1ccc2c(c1)C(=O)[C@H](OC(=O)Nc1ccc(OC(F)F)cc1)[C@@H](c1ccc(OC)c(Br)c1)O2 | inactive | inactive | inactive | inactive | inactive | inactive |  |
| COC(=O)C1=C(C(=O)OC)[C@@H]2N(C)c3ccccc3[C@@]23C[C@@H](C(=O)OC)N(C(=O)c2ccc(Br)cc2)C3=N1 | inactive | inactive | inactive | inactive | inactive | inactive |  |
